Measurements reported in PubChem BioAssay (NCI).
This is part of a sample that, as a whole, favours compounds with a hit. Of some 83,000 tested, about 20% had one in any assay.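 Activity criterion: percent growth below 10, measured after cells in 96-well plates were exposed to a single compound concentration for 48 hours.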 Active and inactive are the calls of the source.

Experiments:
Assay in all cases: NCI-60 one-dose screen, 48 h (100 = growth as untreated, 0 = no growth, -100 = all killed)
Settings in all cases: 10 µM unless noted
DU-145 prostate = system: DU-145 prostate
K-562 leukemia = system: K-562 leukemia
MALME-3M melanoma = system: MALME-3M melanoma
MDA-MB-231 breast = system: MDA-MB-231 breast
RXF 393 renal = system: RXF 393 renal
SF-268 CNS = system: SF-268 CNS
SF-295 CNS = system: SF-295 CNS
SF-539 CNS = system: SF-539 CNS
UACC-257 melanoma = system: UACC-257 melanoma
M14 melanoma = system: M14 melanoma
HCT-15 colon = system: HCT-15 colon
HT29 colon = system: HT29 colon
SNB-75 CNS = system: SNB-75 CNS
SNB-19 CNS = system: SNB-19 CNS
U251 CNS = system: U251 CNS
PC-3 prostate = system: PC-3 prostate
SK-MEL-5 melanoma = system: SK-MEL-5 melanoma
UACC-62 melanoma = system: UACC-62 melanoma
LOX IMVI melanoma = system: LOX IMVI melanoma
SK-MEL-28 melanoma = system: SK-MEL-28 melanoma

Measured: growth

CCc1c(Cl)nc(N)nc1Nc1ccc(C)c(C)c1
inactive: DU-145 prostate 99.5% | K-562 leukemia 96.5% | MALME-3M melanoma 100% | MDA-MB-231 breast 97.3% | RXF 393 renal 93.9% | SF-268 CNS 97.9% | SF-295 CNS 93.2% | SF-539 CNS 100% | UACC-257 melanoma 105% | M14 melanoma 104% | HCT-15 colon 55.7% | HT29 colon 102% | SNB-75 CNS 93.5% | SNB-19 CNS 96.2% | U251 CNS 88.1% | PC-3 prostate 95.8% | SK-MEL-5 melanoma 92.9% | UACC-62 melanoma 92.8% | LOX IMVI melanoma 85.7% | SK-MEL-28 melanoma 103%

O=S(=O)(NCCCNc1nccc(-c2c(-c3cccc(O)c3)nc3occn23)n1)c1ccc(Cl)cc1
inactive: DU-145 prostate 95.4% | K-562 leukemia 55.6% | MALME-3M melanoma 10.7% | MDA-MB-231 breast 61.8% | RXF 393 renal 77.9% | SF-268 CNS 87.4% | SF-295 CNS 116% | SF-539 CNS 108% | UACC-257 melanoma 12.7% | M14 melanoma 24.3% | HCT-15 colon 98.7% | HT29 colon 36.3% | SNB-75 CNS 92% | SNB-19 CNS 108% | U251 CNS 102% | PC-3 prostate 82.7% | SK-MEL-5 melanoma 39.8% | LOX IMVI melanoma 44.4% | SK-MEL-28 melanoma 30.3%
active: UACC-62 melanoma 9.05%

O=C(c1ccccc1)N1N=C(c2ccc(-n3ccc(C(F)(F)F)n3)c(F)c2)CC1c1ccc[nH]1 (stereo not given)
inactive: DU-145 prostate 111% | K-562 leukemia 96.5% | MALME-3M melanoma 101% | MDA-MB-231 breast 99.5% | RXF 393 renal 112% | SF-268 CNS 104% | SF-295 CNS 105% | SF-539 CNS 109% | UACC-257 melanoma 95.6% | M14 melanoma 107% | HCT-15 colon 100% | HT29 colon 98.8% | SNB-75 CNS 98.4% | SNB-19 CNS 99.1% | U251 CNS 98.5% | PC-3 prostate 101% | SK-MEL-5 melanoma 103% | UACC-62 melanoma 101% | LOX IMVI melanoma 101% | SK-MEL-28 melanoma 111%

O=C(Nc1ccc(-c2ccc3c(c2)NC(=O)/C3=C\c2ccc[nH]2)cc1)NC1CC1
inactive: DU-145 prostate 103% | K-562 leukemia 92.5% | MALME-3M melanoma 105% | MDA-MB-231 breast 101% | RXF 393 renal 99.1% | SF-268 CNS 103% | SF-295 CNS 90.8% | SF-539 CNS 71.5% | UACC-257 melanoma 117% | M14 melanoma 94% | HCT-15 colon 88.3% | HT29 colon 88% | SNB-75 CNS 89.8% | SNB-19 CNS 92.6% | U251 CNS 75% | PC-3 prostate 99.4% | SK-MEL-5 melanoma 94% | UACC-62 melanoma 97.7% | LOX IMVI melanoma 89.3% | SK-MEL-28 melanoma 111%

O=C(Nc1ccc(Cl)cc1)c1cc(NCc2cc(O)ccc2O)ccc1O
inactive: DU-145 prostate 100% | K-562 leukemia 41.9% | MALME-3M melanoma 80.2% | MDA-MB-231 breast 69.1% | RXF 393 renal 67.1% | SF-268 CNS 77.2% | SF-295 CNS 116% | SF-539 CNS 43.5% | UACC-257 melanoma 77.3% | M14 melanoma 102% | HCT-15 colon 68.5% | HT29 colon 88.6% | SNB-75 CNS 101% | SNB-19 CNS 91.4% | U251 CNS 71.8% | PC-3 prostate 45.2% | SK-MEL-5 melanoma 82.9% | UACC-62 melanoma 65.5% | LOX IMVI melanoma 84.3% | SK-MEL-28 melanoma 99.2%

COc1ccc(N2CCN(c3ccc(NC4=C(Cl)C(=O)c5ncccc5C4=O)cc3)CC2)cc1
active: K-562 leukemia 4.16%
inactive: DU-145 prostate 35.3% | MALME-3M melanoma 31% | MDA-MB-231 breast 56.7% | RXF 393 renal 62.6% | SF-268 CNS 40% | SF-295 CNS 81.2% | SF-539 CNS 39.4% | UACC-257 melanoma 35.6% | M14 melanoma 53.6% | HCT-15 colon 40.9% | HT29 colon 49.9% | SNB-75 CNS 52.8% | SNB-19 CNS 29.4% | U251 CNS 26.7% | PC-3 prostate 53% | SK-MEL-5 melanoma 50.5% | UACC-62 melanoma 34.1% | LOX IMVI melanoma 35.3% | SK-MEL-28 melanoma 71%

COc1cc2c(=O)n(CCN)c3c4cc5c(cc4ccc3c2cc1OC)OCO5
inactive: SF-295 CNS 25% | UACC-257 melanoma 33.8% | SNB-75 CNS 43.7%
active: DU-145 prostate -83.2% | K-562 leukemia -55% | MALME-3M melanoma -72.3% | MDA-MB-231 breast -81.7% | RXF 393 renal -76.8% | SF-268 CNS -59.6% | SF-539 CNS -75.9% | M14 melanoma -50.8% | HCT-15 colon -75.5% | HT29 colon -89.8% | SNB-19 CNS -67.1% | U251 CNS -74.4% | PC-3 prostate -60.1% | SK-MEL-5 melanoma -78.8% | UACC-62 melanoma -12.5% | LOX IMVI melanoma -76.7% | SK-MEL-28 melanoma -71.2%

COc1ccc(C(=O)NNc2nc(Cl)nc(N3CCN(C(c4ccccc4)c4ccccc4)CC3)n2)cc1
active: K-562 leukemia -16.5% | MDA-MB-231 breast -1.74% | RXF 393 renal 9.64% | HCT-15 colon -37% | HT29 colon -57.3% | PC-3 prostate -13.3% | LOX IMVI melanoma -64.3%
inactive: DU-145 prostate 67.7% | MALME-3M melanoma 46.3% | SF-268 CNS 86.6% | SF-295 CNS 96.8% | SF-539 CNS 33.4% | UACC-257 melanoma 65.2% | M14 melanoma 31.3% | SNB-75 CNS 61.5% | SNB-19 CNS 45.4% | U251 CNS 71.4% | SK-MEL-5 melanoma 90.7% | UACC-62 melanoma 33.1% | SK-MEL-28 melanoma 53.9%

COc1ccc2c(c1)C(=O)CC(c1ccccc1OC)O2 (stereo not given)
inactive: DU-145 prostate 103% | K-562 leukemia 101% | MALME-3M melanoma 102% | MDA-MB-231 breast 86.8% | RXF 393 renal 106% | SF-268 CNS 96.6% | SF-295 CNS 101% | SF-539 CNS 96.6% | UACC-257 melanoma 101% | M14 melanoma 106% | HCT-15 colon 93.1% | HT29 colon 107% | SNB-75 CNS 80.4% | SNB-19 CNS 98.8% | U251 CNS 98.4% | PC-3 prostate 104% | SK-MEL-5 melanoma 98.7% | UACC-62 melanoma 85.8% | LOX IMVI melanoma 89.3% | SK-MEL-28 melanoma 106%

O=C(Nc1ccc(NC(=O)c2cc(=O)[nH]c3ccccc23)cc1)Nc1cccc(Cl)c1
inactive: DU-145 prostate 105% | K-562 leukemia 83.5% | MALME-3M melanoma 90% | MDA-MB-231 breast 78.7% | RXF 393 renal 95.3% | SF-268 CNS 65.3% | SF-295 CNS 95.3% | SF-539 CNS 84.1% | UACC-257 melanoma 98.2% | M14 melanoma 93% | HCT-15 colon 103% | HT29 colon 88.4% | SNB-75 CNS 74.4% | SNB-19 CNS 95.2% | U251 CNS 89.4% | PC-3 prostate 76.5% | SK-MEL-5 melanoma 92.9% | UACC-62 melanoma 84.6% | LOX IMVI melanoma 87.7% | SK-MEL-28 melanoma 109%

CCN(CC)CCn1c(=O)c2cc(OC)c(OC)cc2c2ccc3cc4c(cc3c21)OCO4
active: RXF 393 renal 8.86% | SF-539 CNS -7.07% | LOX IMVI melanoma -42.2%
inactive: DU-145 prostate 24.1% | K-562 leukemia 33.4% | MALME-3M melanoma 17.2% | MDA-MB-231 breast 54.8% | SF-268 CNS 35.6% | SF-295 CNS 24.5% | UACC-257 melanoma 41.3% | M14 melanoma 10.6% | HCT-15 colon 54.7% | HT29 colon 17.1% | SNB-75 CNS 47.9% | SNB-19 CNS 27.1% | U251 CNS 22.7% | PC-3 prostate 48% | SK-MEL-5 melanoma 36.1% | UACC-62 melanoma 16.8% | SK-MEL-28 melanoma 53.4%

COc1cccc(-c2nc3occn3c2-c2ccnc(NCCNS(=O)(=O)c3ccc(C(F)(F)F)cc3)n2)c1
inactive: DU-145 prostate 96.4% | K-562 leukemia 71.6% | MALME-3M melanoma 107% | MDA-MB-231 breast 87.2% | RXF 393 renal 90.8% | SF-268 CNS 88.2% | SF-295 CNS 99.1% | SF-539 CNS 104% | UACC-257 melanoma 121% | M14 melanoma 102% | HCT-15 colon 80% | HT29 colon 85.1% | SNB-75 CNS 87% | SNB-19 CNS 98% | U251 CNS 101% | PC-3 prostate 77.6% | SK-MEL-5 melanoma 82.5% | UACC-62 melanoma 66.5% | LOX IMVI melanoma 93.3% | SK-MEL-28 melanoma 108%

C=CCN1C(=O)/C(=C/C(=O)OC)S/C1=N\NC(=O)c1cc2ccc1/C=C\c1ccc(cc1)/C=C\2
inactive: DU-145 prostate 106% | K-562 leukemia 51.9% | MALME-3M melanoma 92.4% | MDA-MB-231 breast 97.7% | RXF 393 renal 94.8% | SF-268 CNS 103% | SF-295 CNS 93.6% | SF-539 CNS 99.7% | UACC-257 melanoma 91.1% | M14 melanoma 78.9% | HCT-15 colon 66.9% | HT29 colon 46% | SNB-75 CNS 78.1% | SNB-19 CNS 84.7% | U251 CNS 81.8% | PC-3 prostate 48.4% | SK-MEL-5 melanoma 92.5% | UACC-62 melanoma 77.2% | LOX IMVI melanoma 78.8% | SK-MEL-28 melanoma 102%

CCOC(=O)Oc1c(OC)cc(C(=O)c2ccc(OC)c(OC(=O)CCl)c2OC)cc1OC
active: RXF 393 renal -17.9% | SF-539 CNS -16.9% | M14 melanoma -15%
inactive: DU-145 prostate 12.5% | K-562 leukemia 10.4% | MALME-3M melanoma 50.8% | MDA-MB-231 breast 33% | SF-268 CNS 43.8% | SF-295 CNS 20.7% | UACC-257 melanoma 48.5% | HCT-15 colon 16.6% | HT29 colon 35.9% | SNB-75 CNS 36.3% | SNB-19 CNS 22.8% | U251 CNS 19% | PC-3 prostate 23% | SK-MEL-5 melanoma 34.9% | UACC-62 melanoma 30.6% | LOX IMVI melanoma 43.5% | SK-MEL-28 melanoma 47.4%
